Hits are enriched below; roughly 9.5% of the tested compounds scored in any of these assays.
RE007 growth inh: less growth of the S. pombe RE007 Vpr strain | S. pombe RE007 Vpr strain, BacTiter-Glo ATP luminescence, 24 h | Potency, µM (highest dose often 92.2 µM), actives largely listed as inhibitors | 0.21% of 360,000 active; active = well fitted falling curve with a large enough effect; inconclusive = small, poorly fitted or top-dose-only effect; inactive = no such curve, though single readings can be large or run the other way; also: nearly all actives have a fitted effect of over 50% in size
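Fission yeast RE007 carrying one integrated HIV-1 vpr copy, seeded at OD 0.01 in PMG+AL medium with 23 nL pinned compound. Grown 24 h at 30 degrees; viability read by BacTiter-Glo luminescence after 5 min.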
NS1 function inh: inhibitors of influenza NS1 protein function. Potency, µM (titrated, usually from 46.1 µM). 0.4% of 270,000 active; also: actives are rising curves; nearly all actives have a fitted effect of over 50% in size
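A cell-based growth assay was used: compounds that relieve NS1-induced slow growth of budding yeast raise OD600. Assay medium was yeast nitrogen base with ammonium sulphate and -URA supplement, pH 6.0, with 2% galactose.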
SARS PLP yeast: blocks SARS-CoV papain-like protease in a yeast assay; S. cerevisiae expressing SARS-CoV PLpro, growth rescue; Potency, µM (titrated, usually from 32.9 µM), hits mostly activators; 0.19% of 330,000 active; AID 485353; also: nearly all actives have a fitted effect of over 55% in size
Pf growth 96h: P. falciparum growth inhibition at 96 hours | Potency, µM (series often up to 28.7 µM), actives largely listed as inhibitors | P. falciparum luciferase reporter growth, 96 h | 6.9% of 320,000 active | AID 504834; active = well fitted inhibition curve with a large enough effect; inconclusive = small, poorly fitted or top-dose-only effect, or another doubt; inactive = no such curve, though single readings can be large or run the other way
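Infected RBCs, 2% Hct / 0.05% parasitemia final; luciferase-reporter P. falciparum; cpd 96 h, 37 C, 5% CO2; luciferase detection reagent; luminescence.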
Pf growth 48h: P. falciparum growth inhibition at 48 hours (one generation) | P. falciparum luciferase growth in erythrocytes, 48 h | Potency, µM (series often up to 28.7 µM), usual class: inhibitors | 5.9% of 310,000 active | AID 504832; active = well fitted inhibition curve with a large enough effect; inconclusive = small, poorly fitted or top-dose-only effect, or another doubt; inactive = no such curve, though single readings can be large or run the other way
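Read-out is firefly luciferase luminescence from an integrated reporter in P. falciparum, so falling signal marks reduced parasite growth. Infected erythrocytes were at 2% hematocrit and 0.1% parasitemia (final) in Albumax-supplemented RPMI 1640.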
Of the large screens only hits and unclear results are named; the others gave an inactive call. Unless noted, calls follow the shape of the full dose curve.

c1ccc(-c2csc(CN3CCCCC3)n2)cc1	none (no result: NS1 function inh, SARS PLP yeast, Pf growth 96h, Pf growth 48h)
Cc1ccc(C(=O)N2CCN(c3ccc(NC(=O)c4cccs4)cc3)CC2)cc1	Pf growth 96h inconclusive, Pf growth 48h 10µM
COC1CC(=C(c2cccs2)c2cccs2)C[N+](C)(C)C1 (configuration not stated)	Pf growth 48h 4.78µM (no result: RE007 growth inh, NS1 function inh, SARS PLP yeast)
COc1ccc([C@H]2CC(=O)C=C(c3ccc4ncccc4c3)C2)cc1OC	none (no result: NS1 function inh, Pf growth 96h, Pf growth 48h)
Cn1c(=O)c(C(=O)COC(=O)c2cc(-c3ccco3)nc3ccccc23)c(N)n(CC2CC2)c1=O	NS1 function inh inconclusive, Pf growth 96h 8.3µM, Pf growth 48h inconclusive (no result: RE007 growth inh)
COc1ccc(-c2cccc(C3CC=CC4C3C(=O)N(Cc3ccccc3)C4c3ccc(OC)c(Cl)c3)c2)cc1 (configuration not stated)	Pf growth 96h 9.28µM, Pf growth 48h 11.7µM
Cc1ccc(Cn2c(SCCN3CCCCC3)nc3c2c(=O)n(C)c(=O)n3C)cc1	Pf growth 96h inconclusive
c1ccc(C2c3c(ccc4ccccc34)Oc3ncn4nc(-c5ccco5)nc4c32)cc1 (configuration not stated)	Pf growth 96h inconclusive
CC(NC(=O)c1cccc2c1Oc1ccccc1S2)C(=O)O (configuration not stated)	none (no result: NS1 function inh, SARS PLP yeast, Pf growth 96h, Pf growth 48h)
Cc1ccc(C2CC(c3cccs3)=NN2S(=O)(=O)c2ccc(C)cc2)cc1 (configuration not stated)	Pf growth 96h 2.9µM, Pf growth 48h inconclusive
CCc1ccc(-c2cc(C)no2)cc1S(=O)(=O)Nc1cc(C)ccn1	Pf growth 96h inconclusive
COCCCNC(=O)c1ccc(Cn2c(=O)c3ccccc3n(Cc3ccccc3C)c2=O)cc1	none (no result: Pf growth 48h)
Cc1cccc(-n2c(O)c(C=NCCCN3CCOCC3)c3ccccc3c2=O)c1	Pf growth 96h inconclusive, Pf growth 48h 7.4µM
O=C(COc1coc(CN2CCc3ccccc3C2)cc1=O)Nc1cccc([N+](=O)[O-])c1	Pf growth 96h inconclusive, Pf growth 48h 12µM (no result: NS1 function inh)
CC(=O)Nc1cccc(NC(=O)CSc2nnc(Cc3cccn3C)n2-c2ccc(C)cc2)c1	Pf growth 96h 4.1µM, Pf growth 48h inconclusive
CCOC(=O)C1=C(C)NC2=C(C(=O)CC(C)(C)C2)C1c1ccc(N(C)C)cc1 (configuration not stated)	Pf growth 96h inconclusive, Pf growth 48h 12µM
COc1cccc(-n2c(SCC(=O)Nc3sc4c(c3C(N)=O)CCC4)nc3ccccc3c2=O)c1	Pf growth 48h 4.1µM
COc1ccccc1-c1coc2c(CN3CCC(C)CC3)c(O)ccc2c1=O	Pf growth 96h inconclusive, Pf growth 48h 12µM
O=C(C1=C[C@H](C2CCCCC2)C[C@H](OCc2ccc(CO)cc2)O1)N1CCOCC1	Pf growth 96h inconclusive
COC(=O)[C@@]12CCCN1[C@H](c1ccc(-c3cccc(Cl)c3)cc1)[C@H]1C(=O)N(C)C(=O)[C@H]12	Pf growth 96h 13µM, Pf growth 48h 6.6µM (no result: NS1 function inh)
CC(C)CCN1CCN(Cc2nc(-c3ccc(F)cc3)cs2)CC1CCO (configuration not stated)	Pf growth 96h 12µM, Pf growth 48h inconclusive
O=C(CSc1nncn1-c1ccccn1)Nc1ccccc1Cl	none
Cc1ccccc1Nc1nc(NCc2ccco2)c2ccccc2n1	Pf growth 48h inconclusive (no result: NS1 function inh)
O=C(C1=C[C@H](C2CCCCC2)C[C@H](OCc2ccc(CO)cc2)O1)N1CCN(Cc2ccccc2)CC1	Pf growth 96h 12µM, Pf growth 48h 5.2µM
O=C(N/N=C\c1c(O)ccc2ccccc12)c1ccc(S(=O)(=O)N2CCCCC2)cc1	SARS PLP yeast 4µM, Pf growth 48h 1.5µM
COc1cc(C[C@@H](C)[C@@H](C)Cc2ccc(O)c(OC)c2)ccc1O	RE007 growth inh inconclusive (no result: NS1 function inh, Pf growth 96h, Pf growth 48h)
CCN(CC)c1ccc(NC(=S)NC(=O)C2CCC2)cc1	RE007 growth inh inconclusive, Pf growth 96h 12µM
CSc1ncc(Cl)c(C(=O)NCc2cccnc2)n1	none
COC(=O)C1=C(Nc2ccc(C)cc2)C=C(C)C(C(=O)OC)C1c1ccc(OC)cc1 (configuration not stated)	Pf growth 96h inconclusive, Pf growth 48h 4.1µM
O=S(=O)(Nc1ccc(Cl)cn1)c1ccc(Cl)cc1	Pf growth 96h inconclusive
Cc1sc(NC(=O)c2ccco2)c(C(c2cccnc2)N2CCN(C)CC2)c1C (configuration not stated)	Pf growth 96h inconclusive, Pf growth 48h inconclusive
CCCOC(=O)c1cc(-c2ccc(/C=C3/C(=O)N(C)C(=O)C(C#N)=C3C)o2)ccc1Cl	none (no result: NS1 function inh, SARS PLP yeast, Pf growth 96h, Pf growth 48h)
NCCNC[C@@H]1COC2(CCCCCCCCCCC2)O1	Pf growth 96h 7.4µM, Pf growth 48h 8.3µM
CCOC(=O)c1c(C)[nH]c(C)c1C(=O)COC(=O)/C=C/c1ccco1	Pf growth 48h inconclusive (no result: NS1 function inh)
COc1ccc(OC(C)C(=O)Nc2cccc(F)c2)cc1 (configuration not stated)	Pf growth 96h 1µM
CCOc1ccc(NC(=S)N(CCOC)C2CCN(C(C)C)CC2)cc1	Pf growth 96h inconclusive
Cc1ccc2nc(NC(=O)COC(=O)c3ccc(Br)o3)sc2c1	Pf growth 96h 1.2µM
CC(C)Cn1cc(C(=O)NCC2CCCO2)c2c3ccccc3n(C)c2c1=O (configuration not stated)	Pf growth 48h 13.1µM
O=C(O)C1CCN(S(=O)(=O)c2ccc(N3CCC(O)CC3)c([N+](=O)[O-])c2)CC1	Pf growth 96h 9.3µM, Pf growth 48h inconclusive
CC(=O)c1ccc(N2CCN(S(=O)(=O)c3cc(-c4cc(C)no4)ccc3C(C)C)CC2)cc1	Pf growth 96h inconclusive, Pf growth 48h 10.4µM
Cn1c(CCN2CCCC2)nc2cc(NC(=O)COc3ccc(Cl)cc3)ccc21	none (no result: NS1 function inh, SARS PLP yeast, Pf growth 96h, Pf growth 48h)
CCOc1cccc(CN2CCC(n3nccc3NC(=O)c3ccc4c(c3)OCO4)CC2)c1	Pf growth 48h inconclusive
Cc1ccc2oc(C(=O)N3CCN(c4cccc(C)n4)CC3)c(C)c2c1	Pf growth 96h inconclusive
COc1ccc(CN[C@H](C)C(=O)O)cc1	none (no result: RE007 growth inh, SARS PLP yeast, Pf growth 96h, Pf growth 48h)
COc1ccccc1C(c1nnnn1C(C)(C)C)N1CCCCCC1 (configuration not stated)	Pf growth 48h 8.28µM (no result: Pf growth 96h)
O=C1Nc2ccccc2-c2nnnn2C1N1CCCCC1 (configuration not stated)	none (no result: NS1 function inh, SARS PLP yeast, Pf growth 96h, Pf growth 48h)
Cc1ccc(NS(=O)(=O)c2ccc3c(c2)NC(=O)CO3)cc1C	Pf growth 96h 9.28µM
COc1ccccc1-c1noc2ncnc(Nc3ccc4c(c3)OCO4)c12	Pf growth 96h inconclusive
